From PubChem
LYPLA1 inh = LYPLA1 (human) inhibition in PME1 counter-screen; AID 2174; 320,000 compounds, 0.16% hits; recombinant LYPLA1, FP-Rh probe fluorescence polarization; O75608; inhibition, % at 5.9 µM;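 active = inhibition above the mean of all tested compounds plus 3 SD, set per campaign, cut at about 14% in these data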;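 note: inhibitors block serine hydrolase probe labeling of LYPLA1 so polarization falls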
Target sequence (O75608 whole entry, looked up): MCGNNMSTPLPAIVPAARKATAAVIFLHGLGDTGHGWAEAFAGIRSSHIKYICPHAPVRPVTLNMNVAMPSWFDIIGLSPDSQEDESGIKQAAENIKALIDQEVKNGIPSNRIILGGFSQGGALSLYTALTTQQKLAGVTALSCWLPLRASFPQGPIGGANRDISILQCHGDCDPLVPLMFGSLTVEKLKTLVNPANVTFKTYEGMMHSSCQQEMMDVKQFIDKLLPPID
LYPLA2 inh = LYPLA2 (human) inhibition in PME1 counter-screen | recombinant LYPLA2, FP-Rh probe fluorescence polarization | inhibition, % at 5.9 µM | 320,000 compounds, 0.38% hits | AID 2177;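 active = inhibition above the screen-wide mean plus 3 SD, limit set per campaign, cut at about 26% in these data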
Fam108B inh = Fam108B inhibition, counter-screen for RBBP9 inhibitors; inhibition, % at 9.51 µM; 300,000 compounds, 0.33% hits; recombinant Fam108B, FP-Rh probe fluorescence polarization;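 active = inhibition above the screen mean inhibition plus 3 SD, computed separately per campaign, cut at about 18% in these data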;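 note: inhibitors lower polarization as less probe binds the enzyme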
GSTO1 inh = GSTO1 inhibition, counter-screen for RBBP9 inhibitors. P78417. recombinant GSTO1, activity-based probe fluorescence polarization. inhibition, % at 5.96 µM. 300,000 compounds, 1.1% hits;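 active = inhibition above the campaign mean inhibition plus 3 SD, cut at about 35% in these data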
Target sequence (P78417 whole entry, looked up): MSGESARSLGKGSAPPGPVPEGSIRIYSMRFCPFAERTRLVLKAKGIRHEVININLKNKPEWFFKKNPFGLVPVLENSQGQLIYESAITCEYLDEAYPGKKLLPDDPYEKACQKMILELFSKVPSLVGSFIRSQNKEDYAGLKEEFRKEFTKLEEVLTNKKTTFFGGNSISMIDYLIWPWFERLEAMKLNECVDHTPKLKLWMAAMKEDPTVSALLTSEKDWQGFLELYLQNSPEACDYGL
PAD4 inh = blocks human protein arginine deiminase 4; Q9UM07; recombinant PAD4, RCA probe fluorescence polarization; inhibition, % at 6.36 µM; 330,000 compounds, 0.41% hits; AID 485272;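 active = percent inhibition above a cutoff equal to the mean of all tested compounds plus 3 SD, cut at about 15% in these data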
PME-1 primary = blocks human protein phosphatase methylesterase 1; Q9Y570; recombinant PME-1, FP-Rh probe fluorescence polarization; inhibition, % at 5.9 µM; 320,000 compounds, 0.53% hits;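 active = inhibition above the campaign mean of all compounds plus 3 SD, cut at about 26% in these data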;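 note: competitive labeling of PME-1 active site by serine hydrolase directed probe; inhibitors block probe labeling so polarization falls and inhibition rises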
GSTO1 confirm = GSTO1 (human) inhibition, confirmation; shares compounds with GSTO1 inh; recombinant GSTO1, probe fluorescence polarization; inhibition, % at 5.96 µM; 2,400 compounds, 54% hits; AID 2176;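 active = inhibition above the primary screen's cutoff, its mean inhibition plus 3 SD, cut at about 35% in these data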;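 note: loss of polarization as inhibitors block binding of rhodamine sulfonate ester activity probe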
GSTO1 ABPP inh = blocks recombinant human glutathione S-transferase omega 1; recombinant GSTO1, gel ABPP SE-Rh probe fluorescence; inhibition, % at 1 µM; shares compounds with GSTO1 inh; 130 compounds, 30% hits;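 active = inhibition of the enzyme GSTO1 above about 75%, limit read from the data; inactive = inhibition below that limit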
A number is an active result. In the library only some 1.8% were active in any assay of this set; here they are far more common.

How did NNC(=O)c1cc(O)c(O)c(O)c1 do in these assays?
LYPLA1 inh: inactive; LYPLA2 inh: inactive; Fam108B inh: inactive; GSTO1 inh: 52; PAD4 inh: inactive; PME-1 primary: inactive; GSTO1 confirm: inactive

How did Cc1ccc(S(=O)(=O)c2c(N)n(CCCO)c3nc4ccccc4nc23)cc1 do in these assays?
LYPLA1 inh: inactive; LYPLA2 inh: inactive; Fam108B inh: inactive; GSTO1 inh: 60; PAD4 inh: inactive; PME-1 primary: inactive; GSTO1 confirm: inactive

Results for COc1ccc(S(=O)(=O)N2CCN(C(=O)c3cc(C)on3)CC2)cc1 ?
LYPLA1 inh: inactive; LYPLA2 inh: inactive; PAD4 inh: inactive; PME-1 primary: inactive

What do the screens show for `COc1ccc2ccccc2c1/C=N/NC(=S)Nc1cc(S(=O)(=O)N2CCOCC2)ccc1N1CCOCC1`?
LYPLA1 inh: inactive; LYPLA2 inh: inactive; Fam108B inh: inactive; GSTO1 inh: inactive; PAD4 inh: inactive; PME-1 primary: inactive

Results for Cc1ccc(S(=O)(=O)NC2CCSC2=O)cc1C (centres undefined) ?
LYPLA1 inh: inactive; LYPLA2 inh: inactive; PAD4 inh: inactive; PME-1 primary: inactive

What do the screens show for `CCOC(=O)c1c(C)oc2c1c(C=NCCC(=O)O)c(O)c1ccccc12`?
LYPLA1 inh: inactive; LYPLA2 inh: inactive; Fam108B inh: inactive; GSTO1 inh: 43; PAD4 inh: inactive; PME-1 primary: inactive; GSTO1 confirm: 47

What do the screens show for `COc1cc(CN(C)Cc2cc(=O)oc3cc(C)c(Cl)cc23)ccc1OC(F)F`?
LYPLA1 inh: inactive; LYPLA2 inh: inactive; Fam108B inh: inactive; GSTO1 inh: inactive; PAD4 inh: inactive; PME-1 primary: inactive

Results for Cc1ccc(S(=O)(=O)N2CCOC23CCN(C(=O)c2ccccc2Br)CC3)cc1 ?
LYPLA1 inh: inactive; LYPLA2 inh: inactive; Fam108B inh: inactive; GSTO1 inh: inactive; PAD4 inh: inactive; PME-1 primary: inactive

What do the screens show for `Cc1noc(C)c1C(=O)Nc1nc2ccc(Cl)cc2s1`?
LYPLA1 inh: inactive; LYPLA2 inh: inactive; Fam108B inh: inactive; GSTO1 inh: inactive; PAD4 inh: inactive; PME-1 primary: inactive

How did CC(C)c1onc(C(=O)NCc2cccs2)c1[N+](=O)[O-] do in these assays?
LYPLA1 inh: inactive; LYPLA2 inh: inactive; Fam108B inh: inactive; GSTO1 inh: 41; PAD4 inh: inactive; PME-1 primary: inactive; GSTO1 confirm: inactive

How did O=C(COC(=O)c1cccc(O)c1)Nc1ccc(S(=O)(=O)N2CCOCC2)cc1 do in these assays?
LYPLA1 inh: inactive; LYPLA2 inh: inactive; PAD4 inh: inactive; PME-1 primary: inactive

What do the screens show for `COc1ccccc1NC(=O)Cc1nc(CCl)cs1`?
LYPLA1 inh: inactive; LYPLA2 inh: inactive; Fam108B inh: inactive; GSTO1 inh: 68; PAD4 inh: inactive; PME-1 primary: inactive; GSTO1 confirm: 95; GSTO1 ABPP inh: inactive

What do the screens show for `O=C(CCl)N1N=C(c2ccco2)CC1c1cccs1` (centres undefined)?
LYPLA1 inh: inactive; LYPLA2 inh: inactive; Fam108B inh: inactive; GSTO1 inh: 85; PAD4 inh: inactive; PME-1 primary: inactive; GSTO1 confirm: 99

How did Cc1ccc(-n2ccnc(SCC(=O)NC3CCCCC3)c2=O)cc1F do in these assays?
LYPLA1 inh: inactive; LYPLA2 inh: inactive; Fam108B inh: inactive; GSTO1 inh: inactive; PAD4 inh: inactive; PME-1 primary: inactive

How did Oc1ccc(/C=N/Nc2cc(N3CCCC3)nc(N3CCCC3)n2)cc1 do in these assays?
LYPLA1 inh: inactive; LYPLA2 inh: inactive; Fam108B inh: inactive; GSTO1 inh: inactive; PAD4 inh: inactive; PME-1 primary: inactive

What do the screens show for `Cc1ccc2oc(=O)c(/C=C(\O)c3cccs3)nc2c1`?
LYPLA1 inh: inactive; LYPLA2 inh: inactive; Fam108B inh: inactive; GSTO1 inh: 40; PAD4 inh: inactive; PME-1 primary: inactive; GSTO1 confirm: inactive

How did CCc1cccc(CC)c1NC(=O)CN1CCN(S(=O)(=O)c2ccccc2)CC1 do in these assays?
LYPLA1 inh: inactive; LYPLA2 inh: inactive; Fam108B inh: inactive; GSTO1 inh: inactive; PAD4 inh: inactive; PME-1 primary: inactive

Results for CCOC(=O)c1cccc(C(=O)Nc2nc3ccc(OC)cc3s2)n1 ?
LYPLA1 inh: inactive; LYPLA2 inh: inactive; Fam108B inh: inactive; GSTO1 inh: 53; PAD4 inh: inactive; PME-1 primary: inactive; GSTO1 confirm: inactive

Results for CC12CCC(C(=O)N(CC3CO3)C1=O)C2(C)C (centres undefined) ?
LYPLA1 inh: inactive; LYPLA2 inh: inactive; Fam108B inh: inactive; GSTO1 inh: 61; PAD4 inh: inactive; PME-1 primary: inactive; GSTO1 confirm: 77; GSTO1 ABPP inh: inactive

How did O=C(NC1(O)C(=O)c2ccccc2C1=O)c1ccccc1 do in these assays?
LYPLA1 inh: inactive; LYPLA2 inh: inactive; Fam108B inh: inactive; GSTO1 inh: 77; PAD4 inh: inactive; PME-1 primary: inactive; GSTO1 confirm: 82

Results for O/C=c1\ccc2cccc3nc(C(F)(F)F)nc1c23 ?
LYPLA1 inh: inactive; LYPLA2 inh: inactive; Fam108B inh: inactive; GSTO1 inh: 64; PAD4 inh: inactive; PME-1 primary: inactive; GSTO1 confirm: 76

How did Cc1cc(O)c(Oc2cc(C)cc(O)c2O)c(O)c1 do in these assays?
LYPLA1 inh: inactive; LYPLA2 inh: inactive; Fam108B inh: inactive; GSTO1 inh: 56; PAD4 inh: inactive; PME-1 primary: inactive; GSTO1 confirm: inactive

How did CC1(C)CNc2cc(N)ccc2S1 do in these assays?
LYPLA1 inh: inactive; LYPLA2 inh: inactive; Fam108B inh: inactive; GSTO1 inh: 39; PAD4 inh: inactive; PME-1 primary: inactive; GSTO1 confirm: inactive

How did Cc1ccc(S(=O)(=O)N(C(=O)c2ccncc2)c2ccc(OC(=O)c3ccncc3)c3ccccc23)cc1 do in these assays?
LYPLA1 inh: inactive; LYPLA2 inh: inactive; Fam108B inh: inactive; GSTO1 inh: 43; PAD4 inh: inactive; PME-1 primary: inactive; GSTO1 confirm: inactive

What do the screens show for `CC(=O)Nc1c(O)c2cccc3c2n(c1=O)CCC3`?
LYPLA1 inh: inactive; LYPLA2 inh: inactive; Fam108B inh: inactive; GSTO1 inh: inactive; PAD4 inh: inactive; PME-1 primary: inactive

What do the screens show for `O=c1[nH]c(CCl)nc2cc(-c3ccc(F)cc3)sc12`?
LYPLA1 inh: inactive; LYPLA2 inh: inactive; Fam108B inh: inactive; GSTO1 inh: 97; PAD4 inh: inactive; PME-1 primary: inactive; GSTO1 confirm: 94; GSTO1 ABPP inh: 82

How did COc1cc2c(cc1OC)C(c1ccccc1O)NCC2 (centres undefined) do in these assays?
LYPLA1 inh: inactive; LYPLA2 inh: inactive; Fam108B inh: inactive; GSTO1 inh: inactive; PAD4 inh: inactive; PME-1 primary: inactive
